Methyltransferases: Primary Screen for Target Class Profiling of Small Molecule Inhibitors of Methyltransferases; purified enzyme, MTase-Glo SAH luminescence; active compounds read low; calls only at 40 µM; 25,000 tested, 3.9% active; call rule not given here
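Each enzyme was reacted with SAM and its substrate, with compounds tested once at 40 uM; SAH formed was read by MTase-Glo luminescence.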
MTase-Glo counter: detection enzyme interference, methyltransferase counter-screen; shares compounds with Methyltransferases; MTase-Glo coupled enzymes, SAH conversion luminescence, no MTase; Potency, µM (top dose mostly 57.3 µM), for inactives: at the highest dose activity change, negative = inhibition, hits mostly inhibitors; 180 tested, 6% active; active means well fitted inhibition curve with a large enough effect; inconclusive means small, poorly fitted or top-dose-only effect; further: potency means the concentration at half of the fitted maximal effect
Starred values were filed as active, the others as inactive; i = inactive; ? = inconclusive; + = active, no number; [ ] = another dose, or the depositor's remark. The sample as a whole holds a higher share of hits than the screen did. On the % scale 0 is the no-effect control and ±100 the full control effect.

SMILES	Methyltransferases	others
CCCn1c(=O)c2ccccc2n2c(SCC(=O)Nc3ccc(C)cc3Cl)nnc12	i
CCCn1c(=O)c2ccc(C(=O)NC(C)C)cc2n2c(=O)n(C(C)C(=O)c3ccc(C)c(C)c3)nc12 (configuration not stated)	i
CC(C)CCNC(=O)C1c2c(n(C)c3ccccc23)SCC(=O)N1C1CCCCC1 (configuration not stated)	i
CC1(C(=O)Nc2ccccc2F)COCc2cnc(Nc3ccccc3)nc21 (configuration not stated)	i
COc1c(-c2ccc(O)cc2)cc(OC)c2c1oc1cc(O)c(OC3OC(CO)C(O)C3O)cc12 (configuration not stated)	i
CC(C)CNC(=O)c1ccc2c(=O)n(CC(C)C)c3nn(C)c(=O)n3c2c1	i
CCOC(=O)C1CCN(C(=O)CN(C)S(=O)(=O)c2ccc3c(c2)CC(C)N3C(C)=O)CC1 (configuration not stated)	i
Cc1cc(C)c(CNC(=O)c2cc(-c3cnn(C)c3C)cc3c2OCCN3C)c(=O)[nH]1	+	MTase-Glo counter=-6%[85.7 µM]
CCOc1ccc(NC(=O)Cn2c(=O)oc3cc(S(=O)(=O)N4CCCC4)ccc32)cc1	i
O=C(c1ccc(C2CCCNC2)cc1)N1CCN(c2ccncc2)CC1 (configuration not stated)	+	MTase-Glo counter=-3%
O=C(C1CCCN1[S+](=O)([O-])c1cccc(C(F)(F)F)c1)N1CCC(c2nc3ccncc3[nH]2)C1 (configuration not stated)	i
CC(C)Cn1c(=O)c2ccc(C(=O)NC3CCCCC3)cc2n2c(=O)n(C)nc12	i
COc1cccc(C2c3cccn3-c3sc4c(c3CN2C(=O)Nc2ccc(C)c(F)c2)CCCC4)c1 (configuration not stated)	i
O=C1NC2(CCN(CC3CCCCC3)CC2)COc2ccccc21	i
Cc1ccc([C@@H]2CN(c3cc(N4CCC(O)CC4)ncn3)C[C@H]2N(C)C)cc1	+	MTase-Glo counter=-3%
C=CCc1ccc(O[C@@H]2O[C@H](CO[C@@H]3O[C@@H](C)[C@H](O)[C@@H](O)[C@H]3O)[C@@H](O)[C@H](O)[C@H]2O)cc1	i
c1ccc(CN2CCNc3cnc(Nc4ccc(N5CCOCC5)cc4)cc3C2)cc1	+	MTase-Glo counter=3%[85.7 µM]
COc1cccc(CN2C(=O)c3cc4sccc4n3CC2(C)C(=O)NC2CCCCCC2)c1 (configuration not stated)	i
CC(C)COC(=O)c1ccc2c(c1)C1C=CCC1C(c1ccc(Cl)cc1)N2 (configuration not stated)	i
N#CC(C#N)=C(N)/C(C#N)=C/c1ccc(O)cc1	i
CCc1ccc(NC(=O)CSc2nnc3n(Cc4ccc(C)cc4)c(=O)c4ccccc4n23)cc1	i
Cc1ccc(C)c(N2CCN(CCCNC(=O)CCc3nnc4n(CC(C)C)c(=O)c5ccccc5n34)CC2)c1	i
CC(=O)Nc1cc(-c2cc(C(=O)NCc3cccnc3)c3c(c2)N(C)CCO3)ccn1	+	MTase-Glo counter=1%[85.7 µM]
CCc1ccc(N2C(=O)c3cc4occc4n3CC2(C)C(=O)NC2CCCC(C)C2C)cc1 (configuration not stated)	i
COc1ccc(-c2nnc3n(Cc4ccccc4)c(=O)c4ccccc4n23)cc1OC	i
SMILES	Methyltransferases	others
CN1C(=O)c2cc(C(=O)NCc3ccccn3)nn2CC1(C)C(=O)NCc1ccccc1 (configuration not stated)	i
C=CC1C(O[C@@H]2O[C@H](CO)[C@@H](O)[C@H](O)[C@H]2O)OC=C(C(=O)OC)C1Cc1nccc2c1[nH]c1ccccc12 (some centres not stated)	i
O=C(Cn1nc2n(CCc3ccccc3)c(=O)c3ccccc3n2c1=O)c1cccc(Cl)c1	i
CC(=O)Nc1cccc(-c2ccnc(-c3nnc(C)n3Cc3ccccc3)c2)c1	i
O=C(c1ccc(Cl)c([N+](=O)[O-])c1)N1CCN(c2ccccc2F)CC1	i
CCn1cc(CN2CCN(C(=O)c3cccs3)CC2)ccc1=O	+	MTase-Glo counter=-3%
CC1CCC(NC(=O)C2c3cccn3CC(=O)N2CCC2=CCCCC2)CC1 (configuration not stated)	i
COc1cccc(-c2ccccc2NC(=O)C2CCN(CC=C(C)C)CC2)c1	+	MTase-Glo counter=-4%
COC(=O)c1cc2n(n1)CC(C)(C(=O)NC1CCC(C)CC1)N(Cc1ccccc1)C2=O (configuration not stated)	i
O=C(Cn1ccc2cc(S(=O)(=O)N3CCCCC3)ccc21)NCCc1ccccc1	i
COc1cc(N2CCC(N3CCN(C)CC3)CC2)ccc1Nc1ncnc(Nc2ccccc2S(=O)(=O)C(C)C)n1	i
COc1cc2c(Oc3ccc(NC(=O)C4(C(=O)Nc5ccc(F)cc5)CC4)cc3F)ccnc2cc1OCCCN1CCOCC1	i
O=C(C1COc2cc(S(=O)(=O)NCCN3CCOCC3)ccc2O1)N1CCOCC1 (configuration not stated)	i
O=C(CCc1nnc2n(Cc3ccc(Cl)cc3)c(=O)c3ccccc3n12)NCc1ccc2c(c1)OCO2	i
COc1ccc(Nc2nc3c(S(=O)(=O)c4ccc(F)cc4)nnn3c3ccccc23)c(OC)c1	i
CC1CCN(S(=O)(=O)c2ccc3c(c2)oc(=O)n3CC(=O)N2CCN(Cc3ccccc3)CC2)CC1	i
CCCn1c(=O)c2ccc(C(=O)NC(C)C)cc2n2c(=O)n(CC(=O)NCc3ccc(C)cc3)nc12	i
COc1ccc(CCN2CCN(CCCc3ccccc3)CC2)cc1OC	i
CN1CCN(CCCN2c3ccccc3Sc3ccc(C(F)(F)F)cc32)CC1	+
O=C(CCc1nnc2n(CCc3ccccc3)c(=O)c3ccccc3n12)NCCc1ccccc1	i
CCCn1c(=O)c2ccc(C(=O)NC(C)CC)cc2n2c(=O)n(CC(=O)Nc3ccccc3CC)nc12 (configuration not stated)	i
CC(C)NC(=O)c1ccc2c(=O)n(C(C)C)c3nn(CC(=O)NC4CCCCC4)c(=O)n3c2c1	i
CCNc1ncc(CN2CCN(c3ccncc3)CC2)cn1	+	MTase-Glo counter=-2%
Cn1nc(C2CC2)cc1NC(=O)C1CCCC1	i
CCc1ccccc1NC(=O)c1ncn2c1C(=O)N(C1CC1)C(C)(C(=O)NCc1ccccc1OC)C2 (configuration not stated)	i
O=C(Nc1ccc2c(N3CCCCC3)ncnc2c1)c1ccccc1C(F)(F)F	+	MTase-Glo counter=1.7µM*

Screening results deposited in PubChem BioAssay by National Center for Advancing Translational Sciences (NCATS).
